Among the data in PubChem BioAssay (NCATS) are Potency values, retold here.

Molecules are shown by their SMILES. Inconclusive results are not listed. A number with no mark means an inactive call. Calls of active or inactive are those of the source. Calls come from the whole dose curve; as a rule, active = well fitted curve in the direction sought with a large enough effect; inconclusive = small, poorly fitted or top-dose-only effect, or another doubt; inactive = no such curve, though single readings can be large; an effect the other way counts as inactive or inconclusive.

Assay [1] in a line: qHTS of pediatric cancer cell lines to identify multiple opportunities for drug repurposing: Primary screen for RD cells (AID 1347104). Note: nearly all actives have a fitted effect of over 55% in size. Note: potency is the fitted concentration of half-maximal effect. In short, it runs like this:
(§1)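 Readout: CellTiter-Glo luminescence, 48 h treatment. Controls DMSO (neutral) and bortezomib 2.3 µM final (positive). Potency and efficacy taken from primary-screen concentration-response curves.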
For orientation: Quantitative high-throughput screening tests each substance at several concentrations.

A short description of assay [2]: qHTS of pediatric cancer cell lines to identify multiple opportunities for drug repurposing: Primary screen for MG 63 (6-TG R) cells (AID 1347105). Note: nearly all actives have a fitted effect of over 50% in size. Note: potency is the fitted concentration of half-maximal effect. In short, it runs like this: as §1
Assay [3] can be described thus: qHTS of pediatric cancer cell lines to identify multiple opportunities for drug repurposing: Primary screen for control Hh wild type fibroblast cells (AID 1347106).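 Note: series mostly up to about 46 µM; a drop in luminescence marks cytotoxicity and a rise apparent proliferation; nearly all actives have a fitted effect of over 55% in size.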 In short, it runs like this: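 Viability after 48 h compound treatment at 37C, 500-1,000 cells/well, read as ATP luminescence with CellTiter-Glo. Primary screens used 11-point (MIPE, 0.78 nM-46 µM) or 8-point (NPC, 0.59 nM-46 µM) final concentrations; follow-up screens used 11-point dilutions.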

Assay [4] can be described thus: qHTS of pediatric cancer cell lines to identify multiple opportunities for drug repurposing: Primary screen for Rh30 cells (AID 1347107). Note: nearly all actives have a fitted effect of over 75% in size. Note: potency is the fitted concentration of half-maximal effect. In short, it runs like this:
(§2)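 Cells (500-1,000/well) in growth media were settled 5 h at 37 degrees C, then given compounds for 48 h. Viability was read as CellTiter-Glo luminescence. Primary runs used MIPE at 11 points (0.78 nM-46 µM) and NPC at 8 points (0.59 nM-46 µM); follow-ups used 11 points.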

Assay [5] can be described thus: qHTS of pediatric cancer cell lines to identify multiple opportunities for drug repurposing: Primary screen for Rh41 cells (AID 1347108). Note: nearly all actives have a fitted effect of over 70% in size. Note: potency is the fitted concentration of half-maximal effect. In short, it runs like this: as §1
Assay [6] in a line: qHTS of pediatric cancer cell lines to identify multiple opportunities for drug repurposing: Confirmatory screen for NB1643 cells (AID 1347109). Note: nearly all actives have a fitted effect of over 45% in size. In short, it runs like this: as §2
Assay [7] can be described thus: qHTS of pediatric cancer cell lines to identify multiple opportunities for drug repurposing: Confirmatory screen for A673 cells (AID 1347110).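 Note: cells exposed to compound for 48 h before the viability read; nearly all actives have a fitted effect of over 65% in size.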 Note: potency is the fitted concentration of half-maximal effect. In short, it runs like this:
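Cells plated at 500-1,000/well were treated five hours later with multi-point dilutions up to 46 µM final. After two days, CellTiter-Glo was added and luminescence read.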

Assay [8] is described as follows: qHTS of pediatric cancer cell lines to identify multiple opportunities for drug repurposing: Confirmatory screen for BT-12 cells (AID 1347112). Note: nearly all actives have a fitted effect of over 55% in size. In short, it runs like this: as §2
Assay [9] can be described thus: qHTS of pediatric cancer cell lines to identify multiple opportunities for drug repurposing: Confirmatory screen for NB-EBc1 cells (AID 1347115).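 Note: cells exposed to compound for 48 h before the viability read; nearly all actives have a fitted effect of over 45% in size.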 In short, it runs like this:
as §2

A short description of assay [10]: qHTS of pediatric cancer cell lines to identify multiple opportunities for drug repurposing: Confirmatory screen for BT-37 cells (AID 1347117). Note: nearly all actives have a fitted effect of over 55% in size. In short, it runs like this: as §2
Assay [11] can be described thus: qHTS of pediatric cancer cell lines to identify multiple opportunities for drug repurposing: Confirmatory screen for TC32 cells (AID 1347118).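 Note: cells exposed to compound for 48 h before the read; nearly all actives have a fitted effect of over 65% in size.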 In short, it runs like this:
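Luminescent ATP read-out (CellTiter-Glo) of metabolically active TC32 cells after 48 h exposure. Concentration-response curves came from 11-point (MIPE, 0.78 nM–46 µM) or 8-point (NPC, 0.59 nM–46 µM) primary titrations; follow-up used 11 points.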

Assay [12] is described as follows: qHTS of pediatric cancer cell lines to identify multiple opportunities for drug repurposing: Confirmatory screen for MG 63 (6-TG R) cells (AID 1347119). Note: nearly all actives have a fitted effect of over 55% in size. In short, it runs like this:
as §2

The nature of assay [13]: qHTS of pediatric cancer cell lines to identify multiple opportunities for drug repurposing: Confirmatory screen for control Hh wild type fibroblast cells (AID 1347121). Note: nearly all actives have a fitted effect of over 70% in size. In short, it runs like this: as §2
Assay [14] is described as follows: qHTS of pediatric cancer cell lines to identify multiple opportunities for drug repurposing: Confirmatory screen for U-2 OS cells (AID 1347122). Note: nearly all actives have a fitted effect of over 65% in size. In short, it runs like this: as §2
A short description of assay [15]: qHTS of pediatric cancer cell lines to identify multiple opportunities for drug repurposing: Confirmatory screen for RD cells (AID 1347124).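 Note: cells exposed to compound for 48 h before viability readout; nearly all actives have a fitted effect of over 65% in size.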 In short, it runs like this:
as §2

A short description of assay [16]: qHTS of pediatric cancer cell lines to identify multiple opportunities for drug repurposing: Confirmatory screen for Saos-2 cells (AID 1347127). Note: nearly all actives have a fitted effect of over 60% in size. In short, it runs like this: as §2
Assay [17] in a line: qHTS of pediatric cancer cell lines to identify multiple opportunities for drug repurposing: Confirmatory screen for OHS-50 cells (AID 1347128). In short, it runs like this: as §2
Assay [18] can be described thus: qHTS of pediatric cancer cell lines to identify multiple opportunities for drug repurposing: Confirmatory screen for DAOY cells (AID 1347114). Note: nearly all actives have a fitted effect of over 65% in size. In short, it runs like this: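 Viability measured as metabolically active cells via CellTiter-Glo luminescence following 48 hours of compound exposure, 11-point dilutions in confirmatory testing. 500-1,000 cells/well plated 5 hours before dosing; controls were DMSO and 2.3 µM bortezomib.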

Assay [19] in a line: qHTS of pediatric cancer cell lines to identify multiple opportunities for drug repurposing: Confirmatory screen for Rh41 cells (AID 1347123).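 Note: 48 h compound exposure; nearly all actives have a fitted effect of over 60% in size.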 Note: potency is the fitted concentration of half-maximal effect. In short, it runs like this: as §2
Assay [20] can be described thus: qHTS of pediatric cancer cell lines to identify multiple opportunities for drug repurposing: Confirmatory screen for LAN-5 cells (AID 1347113). Note: nearly all actives have a fitted effect of over 65% in size. In short, it runs like this:
as §2

With `Cc1sccc1Br`, the Potency entry in assay [1], in [2], in [3], in assay [4] and in assay [5] was “inactive” in each case.

On to `O=C(OCC(O)CO)c1ccccc1Nc1ccnc2c(C(F)(F)F)cccc12` (stereo not drawn), for which the Potency entry in assay [1], in assay [2], in [3], in assay [4] and in [5] was “inactive” throughout.

For `CC(C)C(=O)Nc1cccc(C(F)(F)F)c1`, the Potency result in assay [1], in assay [2], in [3], in assay [4] and in assay [5] was “inactive” throughout.

For `COc1ccccc1N1CCN(CC(O)COc2cc(OC)c(OC)c(OC)c2)CC1` (stereo not drawn), the Potency entry in assay [1], in [2], in assay [3], in [4] and in assay [5] was “inactive” in each case.

With `Cc1cccc(OCC(O)CNC(C)(C)C)c1C` (stereo not drawn), the Potency entry in assay [1], in assay [2], in assay [3], in assay [4] and in [5] was “inactive” throughout.

As for `Cc1cc2nc3ccc(=[N+](C)C)cc-3sc2cc1N`, the Potency was 4.73 µM (active) in assay [1], 13.3 µM (active) in [2], 15 µM (active) in assay [4] and 5.96 µM (active) in [5]. For the same compound, the Potency result in assay [3] was “inactive”.

Turning to `Cc1nc2n(c(=O)c1CCN1CCC(C(=O)c3ccc(F)cc3)CC1)CCS2`, the Potency entry in [1], in assay [2], in assay [3], in [4] and in [5] was “inactive” in each case.

Turning to `CCOC(=O)c1ccc(O)c(O)c1`, the Potency result in [1], in assay [2], in assay [3], in assay [4] and in assay [5] was “inactive” throughout.

With `CC(=O)c1cc2ccccc2s1`, the Potency entry in assay [1], in assay [2], in assay [3], in assay [4] and in assay [5] was “inactive” each time.

For `CCC[C@H](N[C@@H](C)C(=O)N1[C@H](C(=O)O)C[C@@H]2CCCC[C@@H]21)C(=O)OCC`, the Potency result in assay [1], in assay [2], in assay [3], in assay [4] and in assay [5] was “inactive” throughout.

`CC(C)(C)CC(=O)OCC(=O)[C@@]1(O)CC[C@H]2[C@@H]3CCC4=CC(=O)C=C[C@]4(C)[C@H]3[C@@H](O)C[C@@]21C`: the Potency entry in assay [1], in [2], in assay [3], in [4], in assay [5] and in assay [6] was “inactive” throughout. For the same compound, the Potency entry in assay [8], in assay [9], in assay [10], in [11], in assay [12] and in [13] was “inactive” throughout. Besides, the Potency result in assay [14], in [15], in assay [16] and in [17] was “inactive” throughout. For the same compound, the Potency in assay [7] was 2.33 µM (active).

Take `CCC(=O)O[C@H]1[C@H](O[C@@H]2[C@@H](C)[C@H](O[C@H]3C[C@@](C)(OC)[C@@H](O)[C@H](C)O3)[C@@H](C)C(=O)O[C@H](CC)[C@@](C)(O)[C@H](O)[C@@H](C)C(=O)[C@H](C)C[C@@]2(C)O)O[C@H](C)C[C@@H]1N(C)C`: the Potency entry in assay [1], in assay [2], in assay [3], in [4] and in assay [5] was “inactive” throughout.

With `Oc1cccc2[nH]ccc12`, the Potency entry in assay [1], in [2], in [3], in assay [4] and in [5] was “inactive” in each case.

Take `Cc1cc(CCCOc2c(C)cc(-c3noc(C(F)(F)F)n3)cc2C)on1`: the Potency result in [1], in assay [2], in assay [3], in assay [4] and in assay [5] was “inactive” throughout.

On to `Cc1cc(=O)oc2cc(O[C@@H]3SC[C@@H](O)[C@H](O)[C@H]3O)ccc12`, for which the Potency result in [1], in [2], in assay [3], in assay [4] and in [5] was “inactive” in each case.

Consider `CCc1cc2cc(OC)c(OC)cc2c(Cc2ccccc2)n1`, for which the Potency result in [1], in [2], in assay [3], in assay [4], in assay [5] and in assay [6] was “inactive” each time. Further, the Potency entry in [7], in [8], in assay [18], in assay [9], in [10] and in assay [11] was “inactive” throughout. Also, the Potency entry in assay [13], in assay [14], in assay [15] and in assay [16] was “inactive” in each case. The Potency in assay [19] was 18.5 µM (active).

As for `COCCc1ccc(OCC2CO2)cc1` (stereo not drawn), the Potency result in assay [1], in assay [2], in assay [3], in [4] and in assay [5] was “inactive” in each case.

Consider `Cc1onc(-c2ccccc2)c1C(=O)Cl`, for which the Potency result in assay [1], in assay [2], in [3], in assay [4] and in [5] was “inactive” throughout.

Consider `CN1C(CSCC(F)(F)F)Nc2cc(Cl)c(S(N)(=O)=O)cc2S1(=O)=O` (stereo not drawn), for which the Potency result in assay [1], in [2], in assay [3], in assay [4] and in assay [5] was “inactive” in each case.

For `C[C@H](CN1CCCC1)C(=O)c1ccc(C(F)(F)F)cc1`, the Potency result in assay [1], in assay [2], in assay [3], in assay [4] and in assay [5] was “inactive” throughout.

With `O=C(OCC(COC(=O)c1cccnc1)(COC(=O)c1cccnc1)COC(=O)c1cccnc1)c1cccnc1`, the Potency result in [1], in [2], in [3], in [4] and in assay [5] was “inactive” throughout.

On to `Nc1ccc(O)cc1`, for which the Potency result in assay [1], in assay [2], in assay [3], in assay [4] and in assay [5] was “inactive” each time.

Consider `CC(=O)OCC(=O)[C@@]1(O)[C@H](OC(C)=O)C[C@H]2[C@@H]3CCC4=CC(=O)C=C[C@]4(C)[C@@]3(F)[C@@H](O)C[C@@]21C`, for which the Potency result in [1], in assay [2], in [3], in assay [4], in assay [5] and in [6] was “inactive” in each case. The Potency result in [7], in assay [8], in [20], in [18], in assay [9] and in assay [10] was “inactive” throughout. Besides, the Potency result in assay [12], in assay [13], in [14], in [19], in assay [15] and in [16] was “inactive” throughout. In assay [17], the Potency result was “inactive”.

Turning to `CC(C)(C)c1cc(C=O)cc(C(C)(C)C)c1O`, the Potency result in assay [1], in assay [2], in assay [3], in assay [4] and in [5] was “inactive” each time.

`COc1ccc(CCC(C)=O)cc1`: the Potency result in [1], in assay [2], in assay [3], in assay [4] and in [5] was “inactive” in each case.

Consider `CC(=O)N1CCN(c2ccc(O)cc2)CC1`, for which the Potency result in assay [1], in [2], in assay [3], in assay [4] and in [5] was “inactive” each time.
